Inconclusive results are not listed. Active and inactive are the calls of the source. How the source made its calls, unless noted: active means hit-call score of the fitted dose curve at least 0.9, where 1 is the maximum; inactive means score below 0.9.

For orientation: AC50 means the concentration giving half of the maximal activity seen.

Assay [1] deals with Paired box protein Pax-6 (Homo sapiens) (UniProt P26367). As to the kind of experiment: ATG_Pax6_CIS: Attagene CIS-FACTORIAL HepG2 Assay for human Paired Box 6 (PAX6) (AID 2282956). As to conditions: HepG2 CIS-FACTORIAL PAX6 reporter transcription, RNA readout; actives raise or lower the signal. The gist of the method:
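Readout: reporter transcript fluorescence after RT-PCR and capillary electrophoresis. Cells: HepG2, transiently transfected with cis-regulated MRTUs. Exposure 24 h. Gain or loss of signal fitted bidirectionally relative to DMSO.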

Assay [2] in a line: ATG_PXRE_CIS: Attagene CIS-FACTORIAL HepG2 Assay for human Pregnane X Receptor Element (PXRE) (AID 2282957). As to conditions: HepG2 Attagene CIS-FACTORIAL PXRE reporter, mRNA; actives raise or lower the signal. In outline: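 After a 24 h chemical incubation, total RNA from transfected HepG2 cells was reverse-transcribed and reporter cDNA amplified, FAM-labeled, HpaI-digested and sized by capillary electrophoresis. DMSO served as baseline for bidirectional curve fitting.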

Assay [3] is described as follows: ATG_PPRE_CIS: Attagene CIS-FACTORIAL HepG2 Assay for human Peroxisome Proliferator-activated Response Element (PPRE) (AID 2282958). The settings on record: HepG2 PPRE cis-element reporter, Attagene transcription factor profiling; actives raise or lower the signal. In outline: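 Read-out: fluorescent reporter mRNA fragments resolved by capillary electrophoresis after RT-PCR. HepG2 cells carried transiently transfected PPRE-driven cis reporter constructs and were dosed for 24 h; gain or loss of signal fitted relative to DMSO.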

The nature of assay [4]: ATG_RORE_CIS: Attagene CIS-FACTORIAL HepG2 Assay for human RAR-related Orphan Receptor Element (RORE) (AID 2282959). As to conditions: HepG2 Attagene cis-factorial RORE reporter, mRNA; actives raise or lower the signal. The gist of the method: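 Readout: fluorescent reporter mRNA by RT-PCR plus capillary electrophoresis, 24 h after dosing transfected HepG2 cells. Endogenous transcription factor activity on a cis promoter element is measured. Gain or loss of signal fitted against DMSO.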

A short description of assay [5]: ATG_Sox_CIS: Attagene CIS-FACTORIAL HepG2 Assay for human SRY-box transcription factor (SOX) (AID 2282960). The settings on record: HepG2 Attagene cis-factorial SOX reporter, mRNA; actives raise or lower the signal. In outline: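 Read-out: fluorescent RT-PCR products of SOX1-linked reporter transcripts resolved by capillary electrophoresis, fitted bidirectionally against DMSO. Transiently transfected HepG2 cells, 24 h after chemical exposure, endogenous transcription factor activity.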

In assay [6] the target is Transcription factor Sp1 (Homo sapiens) (UniProt P08047). Description: ATG_Sp1_CIS: Attagene CIS-FACTORIAL HepG2 Assay for human Specificity Protein 1 (Sp1) (AID 2282961). The settings on record: HepG2 Sp1 cis-reporter transcription, actives raise or lower the signal. In outline: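 Read-out: fluorescence of 6-FAM-labeled, HpaI-digested RT-PCR products separated by capillary electrophoresis. HepG2 cells carried transfected cis-element reporter units and were exposed to chemicals for 24 h; gain or loss of signal fitted relative to DMSO.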
Sequence of Transcription factor Sp1 (Homo sapiens) (P08047 whole entry, looked up): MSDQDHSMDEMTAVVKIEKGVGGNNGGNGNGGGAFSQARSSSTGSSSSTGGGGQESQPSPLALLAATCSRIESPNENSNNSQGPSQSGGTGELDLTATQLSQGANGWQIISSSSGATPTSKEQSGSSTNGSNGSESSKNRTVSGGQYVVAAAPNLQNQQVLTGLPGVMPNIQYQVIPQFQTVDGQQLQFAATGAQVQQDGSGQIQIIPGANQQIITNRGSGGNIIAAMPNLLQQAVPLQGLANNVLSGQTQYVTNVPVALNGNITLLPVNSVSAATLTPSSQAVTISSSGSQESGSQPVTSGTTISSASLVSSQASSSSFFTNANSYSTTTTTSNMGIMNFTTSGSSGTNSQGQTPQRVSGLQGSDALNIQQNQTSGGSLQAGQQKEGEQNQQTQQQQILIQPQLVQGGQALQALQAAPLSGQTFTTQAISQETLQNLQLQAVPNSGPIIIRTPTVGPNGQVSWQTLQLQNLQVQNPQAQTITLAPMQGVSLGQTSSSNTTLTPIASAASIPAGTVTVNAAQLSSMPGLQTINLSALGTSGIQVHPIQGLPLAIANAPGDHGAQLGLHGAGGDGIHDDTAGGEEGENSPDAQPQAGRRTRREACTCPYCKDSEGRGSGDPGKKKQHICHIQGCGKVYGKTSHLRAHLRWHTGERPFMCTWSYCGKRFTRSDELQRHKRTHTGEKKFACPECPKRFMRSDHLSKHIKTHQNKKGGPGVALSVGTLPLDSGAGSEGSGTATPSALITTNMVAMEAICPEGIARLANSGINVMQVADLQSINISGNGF

Assay [7] can be described thus: ATG_SREBP_CIS: Attagene CIS-FACTORIAL HepG2 Assay for human Sterol Regulatory Element Binding (SREBP) (AID 2282962). The settings on record: HepG2 Attagene cis-factorial SREBP reporter, mRNA; actives raise or lower the signal. The gist of the method: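 Readout: fluorescent reporter-transcript peaks resolved by capillary electrophoresis after RT-PCR. Cells were human HepG2 carrying transfected cis-promoter reporter constructs, dosed for 24 h. Gain or loss of signal was fitted against DMSO controls.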

Assay [8] has as its target Signal transducer and activator of transcription 3 (Homo sapiens) (UniProt P40763). Description: ATG_STAT3_CIS: Attagene CIS-FACTORIAL HepG2 Assay for human Signal Transducer and Activator of Transcription 3 (STAT3) (AID 2282963). The settings on record: HepG2, Attagene cis-factorial STAT3 reporter transcription; actives raise or lower the signal. The gist of the method: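 Cis-factorial format: endogenous transcription factors in HepG2 drive transfected reporter units. After 24 h treatment, reporter RNA was reverse-transcribed, amplified, FAM-labelled and HpaI-digested before CE analysis; activity scored in both directions against DMSO.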

Assay [9] can be described thus: ATG_TA_CIS: Attagene CIS-FACTORIAL HepG2 Assay for human TA Basal Promoter (AID 2282964). The settings on record: HepG2 Attagene CIS-factorial TA basal promoter reporter; actives raise or lower the signal. In outline: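 Steps: transfect HepG2 with MRTUs; dose 24 h; isolate RNA, DNase-treat, reverse-transcribe; PCR and FAM-label reporter cDNA; digest with HpaI 2h at 37 C; run capillary electrophoresis. Activity fitted both directions against DMSO.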

A short description of assay [10]: ATG_TCF_b_cat_CIS: Attagene CIS-FACTORIAL HepG2 Assay for human T-Cell-Factor with beta-catenin (TCF/b-cat) (AID 2282965). As to conditions: HepG2 TCF/beta-catenin cis-reporter transcription, actives raise or lower the signal. In outline: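 Measured: reporter mRNA in HepG2 transiently transfected with cis-promoter reporter units, 24 h after chemical addition. Fitting was bidirectional, DMSO as negative control.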

Assay [11] is described as follows: ATG_TAL_CIS: Attagene CIS-FACTORIAL HepG2 Assay for human TAL Basal Promoter (AID 2282966).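 Further: background control endpoint measuring basal TAL promoter reporter mRNA not a specific factor.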 As to conditions: HepG2 Attagene cis-factorial TAL promoter reporter; actives raise or lower the signal. The gist of the method:
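Basal-promoter background-control endpoint from a multiplexed HepG2 reporter panel. Cells were exposed 24 h, then reporter mRNA was read by RT-PCR/CE fluorescence and fitted in both directions relative to DMSO.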

Assay [12] is described as follows: ATG_TGFb_CIS: Attagene CIS-FACTORIAL HepG2 Assay for human Transforming Growth Factor (TGF) (AID 2282967). As to conditions: HepG2 Attagene CIS TGFb reporter, mRNA transcription; actives raise or lower the signal. In outline: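 Cells were dosed for 24 hours, after which total RNA was reverse-transcribed and reporter sequences amplified, labeled and sized by capillary electrophoresis. Activity was fitted in both directions against DMSO.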

Assay [13] is described as follows: ATG_VDRE_CIS: Attagene CIS-FACTORIAL HepG2 Assay for human Vitamin D Receptor Element (VDRE) (AID 2282968). As to conditions: HepG2 VDRE cis-reporter transcription, actives raise or lower the signal. In outline:
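Measures endogenous factor activity through cis-element-driven reporter transcripts in transiently transfected HepG2. Cells are treated 24 h; reporter mRNA is quantified by RT-PCR and capillary electrophoresis; fitting is bidirectional.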

For assay [14], the target named is Nuclear receptor subfamily 1 group I member 3 (Homo sapiens) (UniProt Q14994). As to the kind of experiment: ATG_CAR_TRANS: Attagene TRANS-FACTORIAL HepG2 Assay for human Constitutive Androstane Receptor (CAR) (AID 2282969; active means hit-call score of the fitted dose curve at least 0.9, where 1 is the maximum;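 further: activators raise reporter mRNA above DMSO so AC50 marks induction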). As to conditions: HepG2 Attagene TRANS-FACTORIAL CAR reporter. The gist of the method:
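Signal is reporter mRNA induction relative to DMSO, measured 24 h after dosing by RT-PCR with fluorescent primer extension and capillary electrophoresis. Human HepG2 liver cells carried transiently transfected chimeric NR-Gal4/GAL4-UAS reporter constructs.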

Assay [15] has as its target Estrogen receptor (Homo sapiens) (UniProt P03372). Description: ATG_ERa_TRANS: Attagene TRANS-FACTORIAL HepG2 Assay for human Estrogen Receptor alpha (ERa) (AID 2282970; active means hit-call score of the fitted dose curve at least 0.9, where 1 is the maximum). The settings on record: HepG2 Attagene TRANS ERa GAL4 reporter, mRNA. In outline: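 Gal4-fusion ERa transactivation, measured as reporter transcript level in transiently transfected HepG2 cells. Exposure 24 h; RT-PCR plus capillary electrophoresis with fluorescence detection.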

Assay [16] addresses X-box-binding protein 1 (Homo sapiens) (UniProt P17861). Description: ATG_Xbp1_CIS: Attagene CIS-FACTORIAL HepG2 Assay for human X-box Binding Protein 1 (XBP1) (AID 2282972). As to conditions: HepG2 XBP1 cis-element reporter, Attagene multiplex; actives raise or lower the signal. The gist of the method: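 Read-out: fluorescent reporter mRNA fragments resolved by capillary electrophoresis after RT-PCR. Human HepG2 liver cells carried transfected cis-promoter reporter units and were exposed to chemicals for 24 hours. Gain or loss of signal fitted relative to DMSO baseline.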

Assay [17] has as its target Estrogen-related receptor gamma (Homo sapiens) (UniProt P62508). As to the kind of experiment: ATG_ERRg_TRANS: Attagene TRANS-FACTORIAL HepG2 Assay for human Estrogen-Related Receptor gamma (ERRg) (AID 2282977; active means hit-call score of the fitted dose curve at least 0.9, where 1 is the maximum;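 further: hits increase reporter signal over DMSO so potencies reflect activators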). The settings on record: HepG2 Attagene TRANS reporter, ERRg transactivation. In outline:
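Readout: fluorescent reporter-mRNA fragments resolved by capillary electrophoresis after RT-PCR and HpaI cut. Cells: transiently transfected HepG2 carrying GAL4-UAS reporters driven by exogenous NR-Gal4 chimeras, dosed 24 h. Activity fitted upward relative to DMSO baseline.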

Assay [18] deals with Steroid hormone receptor ERR1 (Homo sapiens) (UniProt P11474). Description: ATG_ERRa_TRANS: Attagene TRANS-FACTORIAL HepG2 Assay for human Estrogen-Related Receptor alpha (ERRa) (AID 2282971; active means hit-call score of the fitted dose curve at least 0.9, where 1 is the maximum). As to conditions: HepG2 Attagene TRANS reporter, ERRa transactivation. In outline:
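HepG2 cells transiently transfected with GAL4-UAS reporter units and chimeric NR-Gal4 constructs; after 24 hour compound incubation, reporter mRNA quantified by RT-PCR, fluorescent labelling and capillary electrophoresis, gain of signal versus DMSO.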

The nature of assay [19]: ATG_M_19_TRANS: Attagene TRANS-FACTORIAL HepG2 Assay for M19 Transcription Factor (Internal Marker) (AID 2282974; active means hit-call score of the fitted dose curve at least 0.9, where 1 is the maximum). As to conditions: HepG2 Attagene TRANS-FACTORIAL M19 internal marker reporter. The gist of the method: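 24 h chemical exposure of transiently transfected HepG2 (MRTU library). RNA → oligo(dT) RT → PCR → 6-FAM labelling → HpaI cut → CE fluorescence. Positive-direction fit vs DMSO baseline; background internal-marker readout.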

A short description of assay [20]: ATG_GAL4_TRANS: Attagene TRANS-FACTORIAL HepG2 Assay for GAL4 (Internal Marker) (AID 2282976; active means hit-call score of the fitted dose curve at least 0.9, where 1 is the maximum). As to conditions: HepG2 Attagene TRANS GAL4 internal marker reporter. The gist of the method: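 Background-control readout: GAL4-UAS reporter transcript in transiently transfected HepG2 cells after 24 h compound exposure. Measured by RT-PCR, 6-FAM primer extension, HpaI digest and capillary electrophoresis; gain-of-signal fit versus DMSO.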

Sequence of Paired box protein Pax-6 (Homo sapiens) (P26367 whole entry, looked up): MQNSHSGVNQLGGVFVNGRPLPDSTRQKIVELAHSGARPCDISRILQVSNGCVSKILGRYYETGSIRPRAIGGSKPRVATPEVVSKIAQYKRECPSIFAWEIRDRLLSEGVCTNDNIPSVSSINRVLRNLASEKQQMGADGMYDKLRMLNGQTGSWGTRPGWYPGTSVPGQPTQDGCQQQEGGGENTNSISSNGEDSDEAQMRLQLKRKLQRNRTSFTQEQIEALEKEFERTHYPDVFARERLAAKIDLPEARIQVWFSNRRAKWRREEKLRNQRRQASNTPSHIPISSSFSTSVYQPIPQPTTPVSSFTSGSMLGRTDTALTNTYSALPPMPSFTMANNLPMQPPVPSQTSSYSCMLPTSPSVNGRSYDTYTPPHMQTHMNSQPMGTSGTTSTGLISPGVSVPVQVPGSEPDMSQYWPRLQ
Sequence of X-box-binding protein 1 (Homo sapiens) (P17861 whole entry, looked up, the tested form may be a part): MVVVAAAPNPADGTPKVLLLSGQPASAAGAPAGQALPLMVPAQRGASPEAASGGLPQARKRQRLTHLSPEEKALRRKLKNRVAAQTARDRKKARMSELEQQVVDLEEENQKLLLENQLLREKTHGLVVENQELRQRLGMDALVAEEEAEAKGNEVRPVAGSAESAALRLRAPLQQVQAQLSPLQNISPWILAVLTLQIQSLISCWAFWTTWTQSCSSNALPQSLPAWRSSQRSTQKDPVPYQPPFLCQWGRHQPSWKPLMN
Sequence of Signal transducer and activator of transcription 3 (Homo sapiens) (P40763 whole entry, looked up): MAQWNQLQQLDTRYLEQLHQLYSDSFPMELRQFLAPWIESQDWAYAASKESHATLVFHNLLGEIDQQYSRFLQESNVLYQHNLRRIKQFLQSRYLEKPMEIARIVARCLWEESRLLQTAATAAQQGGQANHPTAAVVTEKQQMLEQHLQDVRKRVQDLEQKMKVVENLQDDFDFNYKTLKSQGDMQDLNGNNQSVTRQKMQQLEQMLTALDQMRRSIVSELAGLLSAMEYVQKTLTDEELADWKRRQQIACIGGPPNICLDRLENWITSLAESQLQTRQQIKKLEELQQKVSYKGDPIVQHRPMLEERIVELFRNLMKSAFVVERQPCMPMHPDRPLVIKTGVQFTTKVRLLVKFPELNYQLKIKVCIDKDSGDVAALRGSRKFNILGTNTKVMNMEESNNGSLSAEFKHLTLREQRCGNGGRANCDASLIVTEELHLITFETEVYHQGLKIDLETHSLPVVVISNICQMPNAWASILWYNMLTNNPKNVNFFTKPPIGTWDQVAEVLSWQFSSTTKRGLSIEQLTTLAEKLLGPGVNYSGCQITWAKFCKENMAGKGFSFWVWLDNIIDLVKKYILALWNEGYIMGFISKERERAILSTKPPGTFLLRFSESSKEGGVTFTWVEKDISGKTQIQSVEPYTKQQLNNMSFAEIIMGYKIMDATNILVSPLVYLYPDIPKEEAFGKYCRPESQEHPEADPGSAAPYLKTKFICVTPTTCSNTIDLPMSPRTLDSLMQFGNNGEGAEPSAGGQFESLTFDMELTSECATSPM
Sequence of Estrogen-related receptor gamma (Homo sapiens) (P62508 whole entry, looked up, the tested form may be a part): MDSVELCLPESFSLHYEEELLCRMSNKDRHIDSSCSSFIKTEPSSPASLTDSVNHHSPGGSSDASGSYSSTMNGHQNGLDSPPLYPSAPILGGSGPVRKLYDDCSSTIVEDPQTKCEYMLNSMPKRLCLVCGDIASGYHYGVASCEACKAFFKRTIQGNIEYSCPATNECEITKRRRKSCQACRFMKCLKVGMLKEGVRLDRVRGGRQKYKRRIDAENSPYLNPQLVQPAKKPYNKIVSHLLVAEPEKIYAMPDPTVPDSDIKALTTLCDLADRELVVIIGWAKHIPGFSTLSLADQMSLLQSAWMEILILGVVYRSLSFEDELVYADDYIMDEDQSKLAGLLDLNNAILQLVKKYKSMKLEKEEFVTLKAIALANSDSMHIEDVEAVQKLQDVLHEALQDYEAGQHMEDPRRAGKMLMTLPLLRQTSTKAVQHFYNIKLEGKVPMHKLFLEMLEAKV
Sequence of Estrogen receptor (Homo sapiens) (P03372 whole entry, looked up, the tested form may be a part): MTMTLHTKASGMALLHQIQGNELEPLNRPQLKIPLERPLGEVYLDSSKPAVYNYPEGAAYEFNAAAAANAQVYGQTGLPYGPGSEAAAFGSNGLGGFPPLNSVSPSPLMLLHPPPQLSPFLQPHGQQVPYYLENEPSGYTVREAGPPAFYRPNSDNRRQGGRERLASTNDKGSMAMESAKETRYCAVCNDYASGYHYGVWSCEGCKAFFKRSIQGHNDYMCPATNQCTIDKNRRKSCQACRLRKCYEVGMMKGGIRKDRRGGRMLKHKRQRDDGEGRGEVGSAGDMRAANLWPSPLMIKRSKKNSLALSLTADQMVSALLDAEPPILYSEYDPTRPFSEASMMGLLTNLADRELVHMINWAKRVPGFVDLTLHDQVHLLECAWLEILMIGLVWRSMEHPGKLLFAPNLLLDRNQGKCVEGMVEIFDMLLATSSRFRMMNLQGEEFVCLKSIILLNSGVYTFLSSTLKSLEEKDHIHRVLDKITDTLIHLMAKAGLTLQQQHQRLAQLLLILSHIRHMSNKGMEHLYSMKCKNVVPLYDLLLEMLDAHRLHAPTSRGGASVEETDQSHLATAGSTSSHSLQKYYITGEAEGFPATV
Sequence of Steroid hormone receptor ERR1 (Homo sapiens) (P11474 whole entry, looked up, the tested form may be a part): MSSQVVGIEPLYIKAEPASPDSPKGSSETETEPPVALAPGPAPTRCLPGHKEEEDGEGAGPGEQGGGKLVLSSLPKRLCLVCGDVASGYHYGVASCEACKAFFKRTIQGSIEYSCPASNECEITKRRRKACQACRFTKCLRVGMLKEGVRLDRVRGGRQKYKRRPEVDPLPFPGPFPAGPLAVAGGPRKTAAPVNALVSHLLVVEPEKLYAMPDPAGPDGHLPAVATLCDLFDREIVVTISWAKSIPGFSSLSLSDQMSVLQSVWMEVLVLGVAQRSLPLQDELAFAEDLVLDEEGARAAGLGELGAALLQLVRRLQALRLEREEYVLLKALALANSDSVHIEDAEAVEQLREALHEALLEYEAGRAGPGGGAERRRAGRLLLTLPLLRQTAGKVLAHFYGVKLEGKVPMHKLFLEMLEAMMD
Sequence of Nuclear receptor subfamily 1 group I member 3 (Homo sapiens) (Q14994 whole entry, looked up, the tested form may be a part): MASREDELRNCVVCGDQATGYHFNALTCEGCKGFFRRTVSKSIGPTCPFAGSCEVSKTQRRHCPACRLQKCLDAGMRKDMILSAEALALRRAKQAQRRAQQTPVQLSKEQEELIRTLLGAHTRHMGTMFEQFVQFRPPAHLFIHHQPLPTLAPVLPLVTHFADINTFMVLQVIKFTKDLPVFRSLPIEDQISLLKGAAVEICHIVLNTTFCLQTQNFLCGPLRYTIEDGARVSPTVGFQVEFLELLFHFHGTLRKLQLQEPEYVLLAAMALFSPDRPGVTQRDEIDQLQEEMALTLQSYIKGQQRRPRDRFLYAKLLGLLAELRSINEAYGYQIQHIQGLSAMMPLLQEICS

For the molecule `O=c1[nH]sc2ccccc12`, the result in assay [1], in [3], in [4], in [6], in [7] and in assay [8] was inactive. Besides, the molecule was classed as inactive in assay [9], in [11], in assay [12], in assay [13], in assay [14] and in assay [15]. In [17], the outcome was inactive. Further, the AC50 is 51.7 µM (active) in [2], 42.9 µM (active) in [5], 44.4 µM (active) in assay [10] and 52.9 µM (active) in assay [16].
Regarding `CC[C@H](NC(=O)c1cc(F)ccc1NS(=O)(=O)c1cccc2cccnc12)c1ccccc1`, the molecule was classed as inactive in assay [1], in [3], in assay [4], in assay [5], in [6] and in [8]. The outcome in [9], in assay [10], in assay [11], in assay [12], in assay [15] and in [18] was inactive. In addition, the molecule was called inactive in assay [16], in assay [19], in assay [20] and in [17]. The AC50 is 0.0144 µM (active) in assay [2], 27.1 µM (active) in [7] and 0.209 µM (active) in assay [13].
Turning to `c1ccc(C[n+]2cccc3ccccc32)cc1`, the molecule was classed as inactive in assay [1], in [2], in assay [3], in assay [4], in assay [5] and in assay [6]. Moreover, the result in assay [7], in assay [8], in assay [9], in assay [10], in [11] and in [12] was inactive. Also, the molecule was called inactive in assay [13], in assay [15], in assay [18], in assay [16], in assay [19] and in assay [17].
